Source: PMC4336329 (PLoS ONE, 2015)
About 14,000 (4.5%) of roughly 310,000 compounds showed an effect of 50% or more. The effect is printed as a negative number. Many of the other results were omitted from the sample, so strong results are more common in it than they were.

target: human ether-à-go-go-related gene (hERG) potassium channel (human, UniProt Q12809); assay: primary screen, population patch clamp on CHO cells stably expressing hERG; higher = less effect of the substance
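Further: peak tail current of the secondary pulse compared with the same well before compound.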

human ether-à-go-go-related gene (hERG) potassium channel, sequence (Q12809 whole entry, looked up): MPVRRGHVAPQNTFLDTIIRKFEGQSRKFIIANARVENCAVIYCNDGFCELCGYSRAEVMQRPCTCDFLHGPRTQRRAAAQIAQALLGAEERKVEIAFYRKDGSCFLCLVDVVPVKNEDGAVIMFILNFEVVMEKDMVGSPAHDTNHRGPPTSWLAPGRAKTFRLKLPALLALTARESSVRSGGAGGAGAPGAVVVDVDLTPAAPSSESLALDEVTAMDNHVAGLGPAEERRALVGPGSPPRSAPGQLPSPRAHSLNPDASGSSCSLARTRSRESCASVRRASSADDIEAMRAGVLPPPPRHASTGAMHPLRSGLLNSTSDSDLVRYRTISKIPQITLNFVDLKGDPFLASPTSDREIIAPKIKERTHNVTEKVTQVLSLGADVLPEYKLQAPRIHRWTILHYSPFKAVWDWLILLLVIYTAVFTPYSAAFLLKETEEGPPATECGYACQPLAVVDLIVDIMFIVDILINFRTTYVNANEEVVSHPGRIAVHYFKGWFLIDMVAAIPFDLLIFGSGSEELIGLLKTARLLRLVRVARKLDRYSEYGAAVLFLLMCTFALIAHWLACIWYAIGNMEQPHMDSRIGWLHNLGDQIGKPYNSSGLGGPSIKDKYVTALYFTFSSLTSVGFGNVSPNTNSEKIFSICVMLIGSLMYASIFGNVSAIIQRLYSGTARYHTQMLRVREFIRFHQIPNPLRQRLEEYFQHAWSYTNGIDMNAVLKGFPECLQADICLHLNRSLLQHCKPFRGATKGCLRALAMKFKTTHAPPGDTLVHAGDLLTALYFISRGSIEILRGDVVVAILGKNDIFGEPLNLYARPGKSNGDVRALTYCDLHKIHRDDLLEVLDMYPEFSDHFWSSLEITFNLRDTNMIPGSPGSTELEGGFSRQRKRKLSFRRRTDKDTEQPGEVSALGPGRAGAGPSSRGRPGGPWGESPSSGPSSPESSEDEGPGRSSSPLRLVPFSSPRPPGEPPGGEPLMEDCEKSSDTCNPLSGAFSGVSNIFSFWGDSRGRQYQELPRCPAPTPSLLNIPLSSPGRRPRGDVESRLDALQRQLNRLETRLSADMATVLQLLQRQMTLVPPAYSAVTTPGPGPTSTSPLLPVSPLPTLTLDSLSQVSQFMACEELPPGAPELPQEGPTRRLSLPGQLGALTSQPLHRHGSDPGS

| SMILES | hERG current change (%, negative = inhibition) at 10uM |
| --- | --- |
| O=C(NC1CCN(C(=S)NCc2ccco2)CC1)c1ccc(F)cc1 | -51.6% |
| Cc1oc2c(c(C)cc3oc(=O)c(CC(=O)N[C@@H](CC(C)C)C(=O)O)c(C)c32)c1C | 15.8% |
| COC(C(=O)Nc1cccc([N+](=O)[O-])c1)c1ccccc1 (centres unmarked) | 1.56% |
| Cc1ccc(C(=O)C[n+]2ccc(Cc3ccccc3)cc2)cc1.[Cl-] | -73.6% |
| C=CCc1ccc(OCCCCN2CC(C)OC(C)C2)c(OC)c1.O=C(O)C(=O)O (centres unmarked) | -25.8% |
| COc1ccc(S(=O)(=O)CCC(=O)Nc2c(C)cccc2C)cc1 | 23% |
| Cc1ccccc1NS(=O)(=O)c1ccc(C(=O)NCCCN2CCOCC2)cc1 | 9.08% |
| O=C(Nc1ccc(Cc2ccncc2)cc1)c1ccc(N2CCOCC2)c([N+](=O)[O-])c1 | -59.1% |
| Cc1cccc(CSCCNC(=O)c2ccc(CN3CCOCC3)cc2)c1 | -28.3% |
| C#CCNC(=O)C1=C[C@H](c2ccc(C(F)(F)F)cc2)C[C@H](OCCCCO)O1 | -6.12% |
| O=C(NCC(c1ccco1)N1CCCC1)c1ccc(S(=O)(=O)Nc2ccccc2Cl)cc1 (centres unmarked) | -11.6% |
| CC(=O)Nc1cccc(NC(=O)CSc2nc(=O)n(CCN3CCOCC3)c3c2CCCC3)c1 | 0.233% |
| COc1cccc(CC2(CO)CCCN(Cc3ccc(OC)c(C)c3OC)C2)c1 (centres unmarked) | -77.6% |
| Cl.N=c1n(Cc2ccccc2Cl)c2ccccc2n1CC(O)c1ccco1 (centres unmarked) | -56.7% |
| O=C(NCc1ccccc1)N1CCC(CO)(CCc2ccccc2)CC1 | -38% |
| c1coc(-c2nnc(SCc3cn4ccccc4n3)o2)c1 | -29.7% |
| Cc1nn(C)c(NC(=O)c2ccc(Cl)cc2Cl)c1Br | -11.4% |
| COc1ccccc1CC(=O)Nc1cccc(F)c1 | 12.2% |
| Cn1cc([N+](=O)[O-])c(C(=O)N/N=C/c2cc3c(cc2Br)OCO3)n1 | 3.63% |
| O=C1[C@H]2[C@@H](c3ccc(Cl)cc3)N3C(=O)N(c4cccc(Cl)c4)C(=O)[C@@]3(Cc3ccccc3)[C@H]2C(=O)N1C1CCCCC1 | -2.02% |
| N#C/C(=C\c1cn(-c2ccccc2)nc1-c1cccnc1)c1nnc2n1CCCCC2 | -63.2% |

| SMILES | hERG current change (%, negative = inhibition) at 10uM |
| --- | --- |
| CCCCN(CC)C(=O)c1cc2cc3ccc(OC)cc3nc2o1 | -38.8% |
| COc1ccc(N2CCN(CC(O)COC(c3ccc(F)cc3)c3ccc(F)cc3)CC2)cc1.O=C(O)C(=O)O (centres unmarked) | -81.6% |
| O=C(O)c1cccnc1SCC(=O)N1CCCc2ccccc21 | 14.6% |
| COCCSc1nnc(NC(=O)c2cc(C(=O)OC)cc([N+](=O)[O-])c2)s1 | 11.4% |
| COC(=O)c1cc(NC(=O)CCc2c(C)nc3ncnn3c2C)cc(C(=O)OC)c1 | -36.1% |
| Cc1nc([N+](=O)[O-])cn1Cc1cccc2ccccc12 | 10.2% |
| COc1ccc(OCCCC(=O)Nc2nncs2)cc1 | 0.955% |
| CC(/C=N/NC(=O)c1ccc(Br)cc1)=C\c1ccccc1 | -3.38% |
| COc1ccc(-c2nn(-c3ccccc3)cc2C(=O)N2c3ccc(C)cc3C3CN(C)CCC32)cc1 (centres unmarked) | -31.7% |
| N/C(=N\OC(=O)c1ccc(Cl)c(Cl)c1)c1ccccn1 | 3.76% |
| COc1cc(OC)nc(Oc2ccccc2C(=O)Oc2ccc(Cl)cc2)n1 | -21.6% |
| Cc1ccc(S(=O)(=O)N2CCCC2CNC(=O)C(=O)NC2CCCC2)cc1 (centres unmarked) | -40.3% |
| c1cnc2ccc(C(c3nnnn3C3CCCC3)N3CCSCC3)cc2c1 (centres unmarked) | -3.72% |
| Cc1nc2c(C)cccc2c2c1COC2 | 7.98% |
| CCN(CC(=O)NCc1ccc(F)cc1)S(=O)(=O)c1ccc(C)cc1 | -43.6% |
| CSCCC(NC(=O)c1ccccc1Br)C(=O)N1CCN(C(C)=O)CC1 (centres unmarked) | 8.22% |
| CC(=O)Nc1ccc(N2C(=O)c3cccc4c(O)ccc(c34)C2=O)cc1 | 13.4% |
| O=C(c1ccc(COc2ccc(F)cc2)o1)n1cccn1 | 4.97% |
| Cc1ccc2[nH]c(=O)c(CN(CCCN(C)C)C(=O)Nc3ccc(Cl)cc3)cc2c1 | -66.1% |
| COCc1c(C(=O)N2CCN(S(=O)(=O)c3ccccc3Cl)CC2)oc2ccccc12 | -13.9% |
| CCS(=O)(=O)Nc1cccc(C2=NN(C(=O)c3ccco3)C(c3ccco3)C2)c1 (centres unmarked) | -4.98% |

| SMILES | hERG current change (%, negative = inhibition) at 10uM |
| --- | --- |
| CC1CCN(c2ccc3nnc(CCC(=O)N4CCN(c5ccccc5F)CC4)n3n2)CC1 | -62.6% |
| Cc1ccc(CNC(=O)C2CCN(S(=O)(=O)c3ccc(Br)s3)CC2)cc1 | 3.77% |
| N=c1c(C(=O)NCc2ccc(F)cc2)cc2c(=O)n3ccccc3nc2n1CCCN1CCOCC1 | -83% |
| Cc1ccccc1NC(=O)CSc1nnc(-c2ccco2)n1N | 4.14% |
| N#Cc1nc(COc2ccccc2)oc1N1CCOCC1 | -19.6% |
| COc1ccccc1NC(=S)NC(=O)C(C)(C)C | -9.31% |
| O=c1[nH]cnc2c1c(-c1ccccc1)cn2-c1ccccc1 | 12.1% |
| O=C(c1ccc(F)cc1)C1CCN(Cc2ccc(F)cc2)CC1 | -47.7% |
| O=C(COc1ccc(Br)cc1Br)NC(=O)NC1CCCC1 | 22.3% |
| CC(=O)c1sc2nsc(SCCN3CCCC3)c2c1N | -0.32% |
| [2H]c1c([2H])c([2H])c(-c2nc(N3CCCCCC3)sc2C(=O)c2ccccc2)c([2H])c1[2H] | -2.19% |
| COC(=O)c1sc(N)c(C(=O)OC)c1CSc1nnc(-c2ccccc2Cl)n1C | -24.5% |
| O=C(CN1CCCN(S(=O)(=O)c2ccc(F)cc2)CC1)Nc1ccccc1Br | -49.1% |
| Cc1ccc(OCCC(=O)Nc2ccc(C)c(F)c2)cc1 | -50.6% |
| CC(=O)c1cccc(NS(=O)(=O)c2cc3c(cc2C)N(C(C)=O)CCO3)c1 | 14.3% |
| CCN(CC)CCn1c(NS(=O)(=O)c2ccc(Cl)cc2)nc2ccccc21.Cl | -69.8% |
| COc1ccc(C2(C(=O)Nc3ccc(C(=O)O)cc3)CCOCC2)cc1 | 9.95% |
| Cc1ccc(NC(/C=C/N(C)C)=C/C(=O)C(F)(F)F)c(C)c1 | -56.7% |
| Cc1cc(-c2ccc(C)c(S(=O)(=O)NCCN3CCC(C)CC3)c2)on1 | -12.8% |
| Fc1ccc(NC(=S)NCc2cccnc2)cc1 | 13.1% |
| O=C(CCC1CCCN(c2ncccn2)C1)NCc1ccc(F)c(F)c1 (centres unmarked) | -40.8% |

| SMILES | hERG current change (%, negative = inhibition) at 10uM |
| --- | --- |
| CSc1cccc(CN2CCN(Cc3ccccc3)C(CCO)C2)c1 (centres unmarked) | -57.7% |
| Cc1ccc2c(c1)NC(=O)C(CC(=O)NCCCN1CCCCC1C)O2 (centres unmarked) | -4.68% |
| CC(/C=N/NC(=O)Cn1cnc2c1c(=O)n(C)c(=O)n2C)=C\c1ccco1 | -10.2% |
| CCN1CCN(Cc2ccc(OC)c(OCc3ccccc3)c2)CC1 | -41.9% |
| Nc1ccccc1-c1nnc2n1CCCCC2 | 25.8% |
| O=C(Nc1nc(-c2cccs2)cs1)C1=COCCO1 | -15.9% |
| Br.CC(C)(C)C(=O)Cn1c(=N)n(Cc2ccccc2Cl)c2ccccc21 | -49.2% |
| O=C(c1ccco1)N1N=C(c2ccccc2)CC1c1ccc2nccnc2c1 (centres unmarked) | -45% |
| Cc1cc(C)c(S(=O)(=O)NCc2cn3ccccc3n2)c(C)c1 | 4.96% |
| CN1CCN(C(=O)c2ccccc2-c2nc(-c3ccc(Cl)cc3)no2)CC1 | -65.6% |
| CC(NC(=O)N(Cc1ccccc1)Cc1ccc2c(c1)OCO2)(C(F)(F)F)C(F)(F)F | 7.8% |
| COc1ccc(C(=O)NC2CC2)cc1OC1CCN(Cc2cnn(C)c2C)CC1 | -27.2% |
| CC1CCc2sc(C(=O)NC3CCCCC3)cc2C1 (centres unmarked) | -5.4% |
| Cc1cc(OCc2cc(C(=O)N(C)C3CCOC3)no2)cc(C)c1Cl (centres unmarked) | -73.6% |
| Cc1cc(C)n(-c2nnc(N3CCN(c4ccccc4)CC3)nn2)n1 | -16% |
| C=CCNc1c2c(nc3ncnn13)CC(C)CC2 (centres unmarked) | -14.8% |
| COc1ccc(Cn2cc3c(-c4ccc(F)cc4)nnc-3c3cc(OC)c(OC)cc32)cc1 | -88.2% |
| COc1ccccc1NS(=O)(=O)c1cc(NC(=O)c2[nH]c(C)c(C(C)=O)c2C)ccc1N1CCOCC1 | 0.128% |
| O=C(NCCC(NS(=O)(=O)OCC(Cl)(Cl)Cl)c1ccccc1)C(F)(F)F (centres unmarked) | -16.4% |
| CCOc1ccc(S(=O)(=O)N2CCC(C(=O)NCc3ccccn3)CC2)cc1 | -25.9% |
